Tests used:
Assay in all cases: Euclidean distance of Cell Painting phenotypic profile (signed KS, 77 features) to DMSO centroid (dimensionless distance); 5 or 10 uM (library dependent); higher = stronger phenotypic change vs DMSO (phenoactivity)
Conditions in all cases: 48 h
786-O = system: 786-O
In short: (§1)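 Harmony extracted 77 features from 20X confocal images (9 fields/well) of stained cells, scoring each as a signed Kolmogorov-Smirnov statistic against same-plate vehicle wells. The cells, five cancer lines and a healthy fibroblast line, had received library compounds for 48 h at 10 or 5 uM depending on library, with 0.1% DMSO final. Phenoactivity is the Euclidean distance from each plate-position-corrected, correlation-weighted, top-dose replicate-averaged profile to the median vehicle profile.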

A549 = system: A549
In short: as §1

FB = system: FB
In short: as §1

HEPG2 = system: HEPG2
In short: as §1

OVCAR4 = system: OVCAR4
In short: as §1

SMILES: CC(C)Oc1ccc(-c2nn([C@@H](C)c3oc4ccc(F)cc4c(=O)c3-c3cccc(F)c3)c3ncnc(N)c23)cc1F [umbralisib (TGR-1202)]
- Euclidean distance (786-O): 1.11
- Euclidean distance (A549): 1.14
- Euclidean distance (FB): 1.9
- Euclidean distance (HEPG2): 1.81
- Euclidean distance (OVCAR4): 0.974

SMILES: COc1ccc2[nH]c([S@@+]([O-])Cc3ncc(C)c(OC)c3C)nc2c1 [Esomeprazole sodium]
- Euclidean distance (786-O): 0.925
- Euclidean distance (A549): 0.792
- Euclidean distance (FB): 0.681
- Euclidean distance (HEPG2): 1.32
- Euclidean distance (OVCAR4): 0.926

SMILES: COc1ccc2cc1Oc1ccc(cc1)C[C@H]1c3cc(c(OC)cc3CCN1C)Oc1c(OC)c(OC)cc3c1[C@H](C2)N(C)CC3 [Tetrandrine]
- Euclidean distance (786-O): 4.3
- Euclidean distance (A549): 4.1
- Euclidean distance (FB): 2.97
- Euclidean distance (HEPG2): 1.84
- Euclidean distance (OVCAR4): 2.11

SMILES: C[C@H](CCC(=O)O)[C@H]1CC[C@H]2[C@@H]3[C@@H](O)C[C@@H]4C[C@H](O)CC[C@]4(C)[C@H]3CC[C@]12C [Ursodiol]
- Euclidean distance (786-O): 1.16
- Euclidean distance (A549): 0.853
- Euclidean distance (FB): 1.04
- Euclidean distance (HEPG2): 0.517
- Euclidean distance (OVCAR4): 0.943

SMILES: Nc1nc(N)c2nc(-c3ccccc3)c(N)nc2n1 [Triamterene]
- Euclidean distance (786-O): 1.01
- Euclidean distance (A549): 2.17
- Euclidean distance (FB): 1.13
- Euclidean distance (HEPG2): 1.45
- Euclidean distance (OVCAR4): 1.29

SMILES: C=C1C(=O)O[C@@H]2/C=C(\C)CC/C=C(\C)CC[C@@H]12 [Costunolide]
- Euclidean distance (786-O): 1.27
- Euclidean distance (A549): 0.924
- Euclidean distance (FB): 1.01
- Euclidean distance (HEPG2): 1.29
- Euclidean distance (OVCAR4): 0.93

SMILES: NS(=O)(=O)c1cc2c(cc1Cl)NC(C(Cl)Cl)NS2(=O)=O (stereo not given) [Trichlormethiazide]
- Euclidean distance (786-O): 1.14
- Euclidean distance (A549): 0.794
- Euclidean distance (FB): 0.859
- Euclidean distance (HEPG2): 0.531
- Euclidean distance (OVCAR4): 0.98

From the supplement of paper PMC10127200
